# Results: the supplement of paper PMC12494721
# Where a name gives a salt, the structure may show the parent alone.
# Test system: Clostridium sporogenes DSM 1664
# Test: growth (OD595) fold change vs plate DMSO controls (fold change (ratio)); higher = more growth
# Settings: incubation time: 27 h, anaerobic, 37 °C
# Outline: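 Absorbance at 595 nm was read after shaking the anaerobic mGAM cultures, which had grown in 96-well plates for 27 h at 37 °C. After blank subtraction and background correction against 20 µM compound solutions in water, a calibration factor of 5 gave OD values. Growth is the fold change against the median of the plate's DMSO controls. Values are the mean of 2 biological replicates, with fold changes above 1.5 set to NA.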
row,SMILES,growth
1,CCn1cc(C(=O)O)c(=O)c2ccc(C)nc21 [Nalidixic acid sodium salt] (20 µM),1.09
2,COc1cc(C(=O)NS(=O)(=O)c2ccccc2C)ccc1Cc1cn(C)c2ccc(NC(=O)OC3CCCC3)cc12 [Zafirlukast] (20 µM),0.542
3,NCCc1ccc(O)c(O)c1 [Dopamine hydrochloride] (20 µM),0.979
4,Cc1c(-c2ccccc2)oc2c(C(=O)OCCN3CCCCC3)cccc2c1=O [Flavoxate hydrochloride] (20 µM),1.09
5,Oc1c(I)cc(Cl)c2cccnc12 [Clioquinol] (20 µM),0.876
6,CN(C)C(=N)NC(=N)N [Metformin hydrochloride] (20 µM),0.988
7,N=C(N=C(N)N)N1CCOCC1 [Moroxidine hydrochloride] (20 µM),0.931
8,CCOCC(O)COc1ccc(NC(=O)CC[S+](C)C)cc1 (configuration not stated) [Suplatast Tosylate] (20 µM),0.999
9,CCN1CCN(c2cc3c(cc2F)c(=O)c(C(=O)O)cn3C2CC2)CC1 [Enrofloxacin] (20 µM),0.0184
10,C=C1c2c(Cl)ccc(O)c2C(O)=C2C(=O)[C@]3(O)C(O)=C(C(N)=O)C(=O)[C@@H](N(C)C)[C@@H]3[C@@H](O)[C@H]12.O=C(O)c1cc(S(=O)(=O)O)ccc1O [Meclocycline sulfosalicylate] (20 µM),0.0138
11,C#CCN(C)CCCOc1ccc(Cl)cc1Cl [Clorgyline hydrochloride] (20 µM),1.02
12,CC1(C)[C@H](C(=O)O)N2C(=O)C[C@H]2S1(=O)=O [Sulbactam] (20 µM),0.592
